Compound activity: PubChem BioAssay, National Center for Advancing Translational Sciences (NCATS)
DT40 TDP1 CPT: qHTS for Inhibitors of human tyrosyl-DNA phosphodiesterase 1 (TDP1): qHTS in cells in presence of CPT. chicken DT40 Tdp1-/-;hTDP1 cells + 20 nM CPT, ATP luminescence, 48 h. Potency, µM (top dose mostly 46.2 µM), inactives show top-dose activity change, negative = growth inhibition, most hits filed as inhibitors. 420,000 tested, 12% active; also: potency is read from the fitted curve at half-maximal effect; nearly all actives have a fitted effect of over 55% in size
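Cell growth measured by CellTiter-Glo luminescence after a minimum 48 h, 37 C compound exposure with 20 nM CPT in Tdp1-knockout DT40 cells stably expressing hTDP1, seeded 400/well; qHTS titration format.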
IL1B secr inh: qHTS for Inhibitors of Inflammasome Signaling: IL-1-beta AlphaLISA Primary Screen | THP-1 LPS/ATP IL-1B secretion, AlphaLISA, 16 h; hits give low values | activity change, % at 57.5 µM | 360,000 tested, 4.7% active; in the data active = activity change below about -50%; inconclusive = mostly about -30% to -49%
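THP-1 cells pretreated 1 hr with compounds (up to 57.5 uM final), then stimulated with LPS (250 ng/mL final) plus ATP (1.25 mM final); secreted IL-1B measured by AlphaLISA after 16 hr, decreased signal indicating inhibition.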
VP16 counter: VP16 counterscreen qHTS for inhibitors of ROR gamma transcriptional activity; Drosophila S2 Gal4-VP16 UAS-luciferase, luminescence, 20 h; Potency, µM (doses to about 53.6 µM), without a hit: at the highest dose activity, negative = inhibition, actives largely listed as inhibitors; 310,000 tested, 3.5% active;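 also: Gal4-VP16 expression switched on by copper sulfate through the metallothionein promoter; potency is read from the fitted curve at half-maximal effect; nearly all actives have a fitted effect of over 50% in size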
TDP1 cell noCPT: qHTS for Inhibitors of human tyrosyl-DNA phosphodiesterase 1 (TDP1): qHTS in cells in absence of CPT; DT40 Tdp1-/- hTDP1 cells, no CPT, ATP luminescence, 48 h; Potency, µM (highest dose often 46.2 µM), inactives show at the highest dose activity change, negative = growth inhibition, actives largely listed as inhibitors; 420,000 tested, 15% active; also: potency is read from the fitted curve at half-maximal effect; nearly all actives have a fitted effect of over 55% in size
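Seeded 400 DT40-hTDP1 cells/well (vehicle DMSO, no 20 nM CPT); pinned compounds; ≥48 hr at 37 °C; CellTiter-Glo luminescence as viability measure.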
RORgamma inh: qHTS for inhibitors of ROR gamma transcriptional activity | Drosophila S2 Gal4-RORgamma UAS-luciferase reporter, 20 h | Potency, µM (highest dose often 53.6 µM), without a hit: at the top dose activity change, negative = inhibition, most hits filed as inhibitors | 310,000 tested, 5.4% active | AID 2551, 2010; also: potency is read from the fitted curve at half-maximal effect; nearly all actives have a fitted effect of over 60% in size
Target sequence (P51450 whole entry, looked up, the tested form may be a part): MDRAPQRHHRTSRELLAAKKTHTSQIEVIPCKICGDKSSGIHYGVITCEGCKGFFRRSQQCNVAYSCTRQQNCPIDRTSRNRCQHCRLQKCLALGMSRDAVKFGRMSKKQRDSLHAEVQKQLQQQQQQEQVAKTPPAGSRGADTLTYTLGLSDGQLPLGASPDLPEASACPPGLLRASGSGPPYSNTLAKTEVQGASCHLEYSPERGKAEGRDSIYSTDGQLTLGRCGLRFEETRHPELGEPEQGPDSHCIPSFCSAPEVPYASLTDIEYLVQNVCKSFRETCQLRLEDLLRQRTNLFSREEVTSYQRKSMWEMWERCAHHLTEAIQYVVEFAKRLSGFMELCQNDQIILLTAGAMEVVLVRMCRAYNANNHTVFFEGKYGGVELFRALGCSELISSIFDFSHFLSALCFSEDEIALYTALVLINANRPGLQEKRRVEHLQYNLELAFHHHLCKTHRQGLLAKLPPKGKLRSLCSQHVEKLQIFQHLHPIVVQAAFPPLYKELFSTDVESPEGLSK
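Read-out: Photinus luciferase luminescence; inhibitors lower reporter signal. Insect Schneider cells with Gal4-ROR gamma fusion under metallothionein promoter, UAS reporter; 700 uM final copper sulfate induction, 20 hr, ambient temperature.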
LDHA block: qHTS assay for inhibitors of human lactate dehydrogenase | activity change, % (values are at about 110 or 230 µM) | 480,000 tested, 0.15% active | purified LDHA, NADH/diaphorase-resazurin fluorescence; hits give low values | L-lactate dehydrogenase A chain (Homo sapiens), P00338; in the data active = activity change below about -30%; inconclusive = mostly about -25% to -30%;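 also: plate controls were DMSO wells for no effect and wells without enzyme for full effect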
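LDH5 2 nM; NADH 0.06 mM, pyruvate 0.2 mM; 200 mM Tris pH 7.4, EDTA, Tween-20; 5 min RT. Detection: diaphorase 0.133 mg/mL + resazurin 37 µM, fluorescence ex540/em590 at 0 and 20 min; normalized to enzyme-free and DMSO wells.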
Numbers without * were called inactive; ? = inconclusive; / = no result given; [ ] = remark or other dose. Shown are actives, neighbours in structure and some others; about 18% of the full set was active somewhere. Unless noted, calls follow the shape of the dose curve; as a rule, active = well fitted curve in the direction sought with a large enough effect; inconclusive = small, poorly fitted or top-dose-only effect, or another doubt; inactive = no such curve, though single readings can be large; an effect the other way counts as inactive or inconclusive. Unless noted, % is scaled to controls: 0 for no effect and ±100 for the full control effect.

SMILES | DT40 TDP1 CPT | IL1B secr inh | VP16 counter | TDP1 cell noCPT | RORgamma inh | LDHA block
Nc1nonc1-n1nnc(C(=O)N/N=C/c2cccs2)c1-c1ccc2c(c1)OCO2 | ? | -11 | 10µM* | -28% | 7.9µM* | 1
COc1ccc(-n2c(-c3ccc(Br)cc3)c[n+]3c2CCc2ccccc2-3)cc1 | 1.6µM* | -59* | 6.3µM* | 0.92µM* | -69% | -4
Cc1ccc(CNC(=O)Nc2ccc(N3CCOCC3)nc2)s1 | / | / | / | / | / | 0
Cc1cc(C(F)(F)F)n2nc(-c3cccs3)cc2n1 | 5% | 28 | -10% | 11% | -2% | 5
O=C(N/N=C/c1ccc(OC(=O)c2ccccc2)cc1)c1ccc(CN2CCOCC2)cc1 | ? | 8 | -3% | 12µM* | 39% | -2
CC(C)NC(=O)c1sc2ncccc2c1-n1cccc1 | ? | / | / | 2.6µM* | / | 1
O=C(Nc1ccc(Nc2ccccc2)nc1)c1cc[n+]([O-])cc1 | / | / | / | / | / | 11
COc1ccccc1CC(=O)Nc1ccc2nc(Nc3cccc(C(F)(F)F)c3)cc(C)c2c1 | 7.3µM* | / | / | 5.8µM* | / | -6
CC(C)Cn1c(C(C)NC(=O)Cc2ccccc2)nc2ccccc21 (stereo not drawn) | 12µM* | -1 | 5% | 6.5µM* | ? | 4
Nc1ccc2cc3ccc(N)cc3nc2c1 | 5.3µM* | / | ? | 2.7µM* | -41%[10 µM] | /
CCN1CCN(C(=O)c2cn(Cc3ccccc3)nc2-c2ccc(C)c(C)c2)CC1 | / | / | / | / | / | -4
CCN(C(=O)c1cc2ccc(OC)cc2[nH]1)C1CCCCC1 | / | / | / | / | / | -21
Cc1c(CC(=O)NCCc2cccc(F)c2)c(=O)oc2cc(O)ccc12 | / | / | / | / | / | 5
CCN(C(=O)COC(=O)c1c2c(nc3ccccc13)CCC2)c1c(N)n(Cc2ccccc2)c(=O)[nH]c1=O | ? | ? | / | -21% | / | -4
COC(=O)c1ccc(C(=O)OC)c(NC(=O)CSc2nc(-c3ccco3)cc(C(F)(F)F)n2)c1 | ? | 18 | / | ? | / | -1
Cc1c(/C=N/NC(N)=O)c2ccccn2c1C(=O)c1ccc(F)cc1 | ? | -70* | -13% | 9.2µM* | 2% | -3
C=CCCC(=O)N1CCN(C(=O)c2ccc(C(F)(F)F)cc2)CC1 | / | / | / | / | / | -7
O=C(CSc1ccc2ccccc2c1)Nn1cnnc1 | -17% | 12 | 10% | 1% | 18% | -1
CCSC1=Nc2c(cnn2-c2ccc(C)c(Cl)c2)C2=NCCCN12 | / | / | / | / | / | 8
Cc1ccc(S(=O)(=O)N2[C@@H](Cc3ccccc3)CO[C@H]2CC(=O)c2ccc(F)cc2)cc1 | 23µM* | -14 | / | ? | / | 0
O=S1(=O)CCOC[C@H](c2ccccc2)N1Cc1ccccc1F | ? | 21 | -9% | ? | 3% | -3
CCc1nnc2c(Nc3cccc(F)c3)nc3ccc(C(=O)c4ccccc4)cc3n12 | 6.5µM* | / | / | 2.9µM* | / | -9
Cc1ccc(S(=O)(=O)N(C(=O)c2ccncc2)c2ccc(OC(=O)c3ccncc3)c3ccccc23)c(C)c1 | 4.6µM* | 42 | ? | 3.7µM* | ? | 19
C/C(=N/Nc1ccc(S(=O)(=O)Nc2ccc(Cl)cc2)cc1[N+](=O)[O-])c1cccc([N+](=O)[O-])c1 | / | / | / | / | / | 2
CCc1ccc(/C=C/C(=O)c2c(C)cc(C)[nH]c2=O)cc1 | 16µM* | -120* | ? | 16µM* | ? | 0
SMILES | DT40 TDP1 CPT | IL1B secr inh | VP16 counter | TDP1 cell noCPT | RORgamma inh | LDHA block
CCOc1ccc(C(=O)Nc2cccc(C(=O)O)c2)cc1Cl | -12% | -9 | ? | ? | 6.3µM* | -10
CCCc1ncc(CN2CCCC(C(=O)Nc3ccc(-c4cccc(OC)c4)cc3)C2)cn1 (stereo not drawn) | 23µM* | -9 | -4% | ? | 2% | 2
CN(C)CCN(C(=O)C1CCCCC1)c1nc2cc3c(cc2s1)OCCO3 | -15% | ? | / | 9.2µM* | / | 1
Cc1ccc(C)c(OCC(O)CN2CCC(C)CC2)c1C (stereo not drawn) | ? | 24 | -1% | 21µM* | -32% | -14
CN1CCN(c2ncc3nc(-c4ccccc4)c(=O)n(CCc4ccccc4)c3n2)CC1 | ? | / | 0% | -13% | -44% | /
CCC1CN(C(=O)N2CCC(C(=O)NCc3ccccc3OC)CC2)c2cc(C)ccc2O1 (stereo not drawn) | 16µM* | 5 | -8% | ? | ? | 1
C[C@H](NC(=O)c1nc[nH]c1C(=O)N[C@@H](CCCCNC(=O)OC(C)(C)C)C(=O)OC(C)(C)C)C(=O)OC(C)(C)C | ? | 0 | 13µM* | ? | ? | 1
CN(C(=O)CN1CCN(c2cc(-c3ccc(-c4ccccc4)cc3)ncn2)CC1)c1ccccc1 | 23µM* | -15 | / | ? | / | -5
CN(C)c1ncnc2ccc(-c3ccoc3)cc12 | 18µM* | / | -4% | ? | -1% | /
